Inconclusive results are not listed. The source made the active and inactive calls. Unless noted, calls come from the whole dose curve; as a rule, active = well fitted curve in the direction sought with a large enough effect in the repeat runs; inconclusive = weak or mixed curves; inactive = no such curve, though single readings can be large; an effect the other way counts as inactive or inconclusive.
Legend:
[1] = qHTS assay to identify small molecule agonists of the NFkB signaling pathway - cell viability counter screen (AID 1159515; calls by dose curve; note: series mostly up to about 61 µM; nearly all actives have a fitted effect of over 55% in size)
In short: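 5 hr compound treatment of NFkB-bla ME-180 cells (2,000/well, seeded overnight beforehand), followed by reporter substrate for 1.5 hr. CellTiter-Glo added afterward; luminescence after 30 min RT.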

[2] = qHTS assay to identify small molecule agonists of the endoplasmic reticulum stress response signaling pathway (AID 1159516; active = well fitted activation curve with a large enough effect in the signal ratio in the repeat runs, not every such curve was filed as active; the % refers to the signal ratio)
In short: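 Reporter HeLa cells (ESRE-beta-lactamase) underwent 5 hr compound incubation at 37 C and 5% CO2 in quantitative HTS format. Detection followed 2 hr of FRET substrate loading at room temperature.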

[3] = qHTS assay to identify small molecule agonists of the endoplasmic reticulum stress response signaling pathway - cell viability counter screen (AID 1159517; calls by dose curve;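 note: HeLa cells carrying an ER stress response element beta-lactamase reporter; series mostly up to about 61 µM; nearly all actives have a fitted effect of over 50% in size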)
In short: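 Cells, HeLa ESRE-bla; density, 1,500/well; dosing, 5 hr at 37 C, 5% CO2; readout, CellTiter-Glo luminescence after 30 min RT.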

[4] = qHTS assay to identify small molecule antagonists of the retinoid-related orphan receptor gamma (ROR-gamma) signaling pathway - cell viability counter screen (AID 1159520); note: nearly all actives have a fitted effect of over 50% in size
In short: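 Cytotoxicity was read from cellular ATP (CellTiter-Glo luminescence) after 16 hr at 37 C with 1 uM doxycycline induction. The inducer was added 2 hr after compound transfer to Tet-on ROR gamma CHO cells.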

[5] = qHTS assay to identify small molecule agonists of the AP-1 signaling pathway - cell viability counter screen (AID 1159525; calls by dose curve; note: nearly all actives have a fitted effect of over 55% in size)
In short: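 Luminescent ATP readout (Cell Titer Glo, 30 min RT), normalised to DMSO and tetra n-octyl ammonium bromide controls. Cells were ME-180 AP-1-bla in 0.5% dialyzed FBS Opti-MEM, with a 5 h, 37 °C compound exposure.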

[6] = qHTS assay to identify small molecule agonists of the AP-1 signaling pathway (AID 1159526; calls by dose curve)
[7] = molecular target: Retinoic acid receptor RXR-alpha (Homo sapiens) (UniProt P19793); assay: qHTS assay to identify small molecule agonists of the RXR signaling pathway (AID 1159527; calls by dose curve; note: nearly all actives have a fitted effect of over 35% in size; note: potency is the fitted concentration of half-maximal effect)
Retinoic acid receptor RXR-alpha (Homo sapiens), sequence (P19793 whole entry, looked up): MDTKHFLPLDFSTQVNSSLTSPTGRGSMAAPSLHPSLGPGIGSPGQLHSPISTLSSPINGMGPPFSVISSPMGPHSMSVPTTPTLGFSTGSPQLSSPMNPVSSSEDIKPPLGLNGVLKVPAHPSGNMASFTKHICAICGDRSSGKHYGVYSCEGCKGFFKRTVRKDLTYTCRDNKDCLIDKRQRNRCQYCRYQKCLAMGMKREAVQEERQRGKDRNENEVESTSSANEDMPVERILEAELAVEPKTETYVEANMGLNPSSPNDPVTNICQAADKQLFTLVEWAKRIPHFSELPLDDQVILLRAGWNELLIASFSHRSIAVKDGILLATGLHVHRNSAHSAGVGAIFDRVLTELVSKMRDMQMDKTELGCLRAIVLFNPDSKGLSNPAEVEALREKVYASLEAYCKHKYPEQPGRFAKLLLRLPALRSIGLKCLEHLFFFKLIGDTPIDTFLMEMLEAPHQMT
In short: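 qHTS of the Tox21 10K library in GeneBLAzer RXR-alpha HEK 293T cells carrying a beta-lactamase reporter […]; 16 hr treatment, 9-cis retinoic acid as agonist control, FRET read-out.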

[8] = qHTS assay to identify small molecule agonists of the RXR signaling pathway - cell viability counter screen (AID 1159529); note: series mostly up to about 77 µM; nearly all actives have a fitted effect of over 50% in size
In short: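 Cell viability is measured by CellTiter-Glo luminescence, 30 min at room temperature, in wells already read for beta-lactamase. Engineered HEK 293T cells (RXR-alpha-UAS-bla) are dosed 16 hr at 37 C. Tetraoctyl ammonium bromide serves as positive control.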

[9] = qHTS assay to identify small molecule antagonists of the retinoid acid receptor (RAR) signaling pathway - cell viability counter screen (AID 1159551); note: nearly all actives have a fitted effect of over 35% in size
In short: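 Seed C3RL4 cells; next day add compound, then retinol to 1 uM final; incubate 6 h at 37 C; add CellTiter-Glo; read luminescence after 30 min at RT.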

[10] = qHTS assay to identify small molecule antagonists of the retinoic acid receptor (RAR) signaling pathway (AID 1159552; note: nearly all actives have a fitted effect of over 50% in size)
In short: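 Quantitative HTS in C3RL4 RARE-luciferase reporter cells. Compounds were added with 1 uM (final) retinol; luminescence was read after 6 hr.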

[11] = qHTS assay to identify small molecule agonists of the retinoic acid receptor (RAR) signaling pathway (AID 1159553)
In short: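 Activation of retinol signaling was monitored via a RARE luciferase reporter in C3RL4 cells. After 6 hr compound treatment at 37 C, detection reagent was added for 30 min at room temperature before luminescence reading.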

[12] = qHTS assay to identify small molecule antagonists of the estrogen related receptor (ERR) signaling pathway from Tox21 library - cell viability counter screen (AID 1224834); note: nearly all actives have a fitted effect of over 30% in size
In short: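 CellTiter-Fluor fluorescence measured; ERR cells; 17.5 h compound incubation at 37 C; 30 min reagent step.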

[13] = molecular target: Luciferin 4-monooxygenase (Photinus pyralis) (UniProt P08659); assay: qHTS assay to identify small molecule inhibitors of firefly luciferase (AID 1224835); note: nearly all actives have a fitted effect of over 25% in size; note: potency is the fitted concentration of half-maximal effect
Luciferin 4-monooxygenase (Photinus pyralis), sequence (P08659 whole entry, looked up): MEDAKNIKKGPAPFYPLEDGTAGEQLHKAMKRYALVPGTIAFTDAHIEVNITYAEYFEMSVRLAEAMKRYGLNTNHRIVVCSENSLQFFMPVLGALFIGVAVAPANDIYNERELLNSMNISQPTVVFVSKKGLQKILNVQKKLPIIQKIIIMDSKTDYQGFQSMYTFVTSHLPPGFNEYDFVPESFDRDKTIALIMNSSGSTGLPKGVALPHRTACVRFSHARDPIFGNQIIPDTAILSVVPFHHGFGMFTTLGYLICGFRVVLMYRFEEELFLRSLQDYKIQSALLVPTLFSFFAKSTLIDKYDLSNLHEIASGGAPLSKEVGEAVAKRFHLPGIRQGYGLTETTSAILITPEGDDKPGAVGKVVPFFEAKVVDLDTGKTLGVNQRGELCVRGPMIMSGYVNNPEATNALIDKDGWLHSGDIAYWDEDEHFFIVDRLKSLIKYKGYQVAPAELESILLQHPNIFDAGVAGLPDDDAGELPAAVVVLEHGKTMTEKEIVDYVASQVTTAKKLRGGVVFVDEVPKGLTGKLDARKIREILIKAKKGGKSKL
In short: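 Inhibition of purified Photinus luciferase is measured by luminescence. Substrate levels (D-luciferin, ATP) sit at their KM values. Each compound is tested in a concentration series.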

[14] = qHTS assay to identify small molecule agonists of the constitutive androstane receptor (CAR) signaling pathway - cell viability counter screen (AID 1224836); note: series mostly up to about 92 µM; nearly all actives have a fitted effect of over 45% in size
In short: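 Counter screen multiplexed with the CAR reporter readout: HepG2 cells co-transfected with hCAR and the CYP2B6-2.2kb construct receive a 15-concentration compound series and 0.75 uM PK11195 (final), then CellTiter-Fluor fluorescence is read after 23 h.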

[15] = qHTS assay to identify small molecule antagonists of the constitutive androstane receptor (CAR) signaling pathway - cell viability counter screen (AID 1224837); note: series mostly up to about 92 µM; nearly all actives have a fitted effect of over 45% in size
In short: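 Using CellTiter-Fluor, viability is scored in HepG2 cells stably carrying hCAR and a 2.2kb CYP2B6 reporter after 23 hr compound exposure across 15 concentrations, with CITCO present at 50 nM.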

[16] = qHTS assay to identify small molecule antagonists of the estrogen related receptor signaling pathway with the pleiotropic PPARgamma coactivator (PGC) from Tox21 10K library - cell viability counter screen (AID 1224840; active = well fitted cell-killing curve with a large enough effect in the repeat runs, not every such curve was filed as active; note: nearly all actives have a fitted effect of over 40% in size)
In short: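 Here the PGC/ERR cells serve as a cytotoxicity control: they are exposed to compounds for 17.5 hours at 37 C, and live-cell signal is quantified using CellTiter-Fluor fluorescence.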

[17] = molecular target: Nuclear receptor subfamily 1 group I member 3 (Homo sapiens) (UniProt Q14994); assay: qHTS assay to identify small molecule antagonists of the constitutive androstane receptor (CAR) signaling pathway (AID 1224838);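 note: HepG2 cells stably expressing hCAR with CYP2B6 luciferase reporter stimulated by CITCO; nearly all actives have a fitted effect of over 40% in size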
Nuclear receptor subfamily 1 group I member 3 (Homo sapiens), sequence (Q14994 whole entry, looked up): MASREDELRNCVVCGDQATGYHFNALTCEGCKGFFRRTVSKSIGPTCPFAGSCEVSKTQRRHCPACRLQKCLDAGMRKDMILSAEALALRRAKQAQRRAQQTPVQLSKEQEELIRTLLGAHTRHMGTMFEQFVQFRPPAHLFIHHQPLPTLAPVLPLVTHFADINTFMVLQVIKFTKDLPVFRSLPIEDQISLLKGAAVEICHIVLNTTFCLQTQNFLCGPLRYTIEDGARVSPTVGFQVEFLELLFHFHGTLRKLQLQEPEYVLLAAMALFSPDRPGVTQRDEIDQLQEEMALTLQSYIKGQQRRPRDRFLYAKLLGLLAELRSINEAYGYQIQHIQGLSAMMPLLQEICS
In short: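 Reporter luminescence was quantified after 24 h exposure of hCAR/CYP2B6-2.2kb double-stable HepG2 cells to compounds at 15 concentrations in the presence of 50 nM CITCO final.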

[18] = molecular target: Nuclear receptor subfamily 1 group I member 3 (Homo sapiens) (UniProt Q14994); assay: qHTS assay to identify small molecule agonists of the constitutive androstane receptor (CAR) signaling pathway (AID 1224839); note: series mostly up to about 92 µM; nearly all actives have a fitted effect of over 15% in size
In short: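 A 15-concentration quantitative screen uses HepG2 cells co-transfected stably with human CAR and CYP2B6-2.2kb reporter. Treatment lasts 24 h with 0.75 uM PK11195 final present; ONE-Glo luminescence is the signal.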

[19] = qHTS assay to identify small molecule antagonists of the vitamin D receptor (VDR) signaling pathway - cell viability counter screen (AID 743225); note: nearly all actives have a fitted effect of over 50% in size
In short: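 Cells (VDR-UAS-bla HEK 293T) are plated, rested 4 h at 37C, dosed with compound and 3 nM final 1-alpha,25-dihydroxy vitamin D3, and incubated 16 h. Viability is taken from CellTiter-Glo luminescence in the reporter wells.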

Measured: Potency

COC(=O)/C=C(\C)CCC=C(C)C
not listed: [17] | [18] | [19]
inactive: all other assays above

Cc1ccc(OC(=O)CC(C)C)cc1
active: [13] 35.6 µM
not listed: [9] | [19]
inactive: all other assays above

O=C(O)CCC(=O)Nc1ccc(S(=O)(=O)Nc2nccs2)cc1
not listed: [17] | [18]
inactive: all other assays above

COc1ccccc1N1CCN(CC(O)COc2cc(OC)c(OC)c(OC)c2)CC1 (stereo unspecified)
not listed: [17] | [18]
inactive: all other assays above

CSC(=O)c1cccc2nnsc12
not listed: [18]
inactive: all other assays above

C=CCOC(=O)CCCCCCCC
active: [7] 17.5 µM
not listed: [9]
inactive: all other assays above

C[C@]12C=CC(=O)C=C1[C@@H](F)C[C@@H]1[C@@H]2[C@@H](O)C[C@@]2(C)[C@H]1CC[C@]2(O)C(=O)CO
not listed: [17] | [18]
inactive: all other assays above

CCCOc1ccc(C(=O)OCCN(CC)CC)cc1N
inactive: all assays above

Cc1ccc2ccccc2n1
not listed: [18] | [19]
inactive: all other assays above

Reference: PubChem BioAssay (Tox21)
